High-throughput results: PubChem BioAssay, The Scripps Research Institute Molecular Screening Center
DAX1 inh-1 – NR0B1 (DAX1) inhibition. P51843. HEK293 Gal4-DAX1 luciferase reporter, luminescence. inhibition, % at 6.75 µM. actives 0.99% (n = 340,000). AID 504766;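 active = inhibition above the mean over all tested compounds plus 3 SD, cut at about 4.2% in these data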;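 also: 0% = DAX1-transfected cells with DMSO and 100% = empty-vector control cells with DMSO; inhibition shows as a rise in luminescence from relieved DAX1 repression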
Target sequence (P51843 207-470 limits assumed): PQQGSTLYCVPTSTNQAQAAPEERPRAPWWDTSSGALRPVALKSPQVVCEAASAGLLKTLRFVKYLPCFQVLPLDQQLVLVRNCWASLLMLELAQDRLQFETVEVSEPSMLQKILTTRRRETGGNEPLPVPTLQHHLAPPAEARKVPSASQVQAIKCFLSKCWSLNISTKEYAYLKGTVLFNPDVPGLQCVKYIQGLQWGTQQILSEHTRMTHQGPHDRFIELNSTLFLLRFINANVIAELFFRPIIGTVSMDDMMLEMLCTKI
hcDAF-12 act – activates DAF-12 receptor from parasite H. contortus | AID 652067 | actives 1.4% (n = 370,000) | activation, % at 6.8 µM | HEK293 hcDAF-12 lit1-tk-luc reporter, luminescence; 0% DMSO, 100% Δ7-dafachronic acid;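 active = activation above the mean of all tested compounds plus 3 SD, cut at about 5.5% in these data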;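 also: 100% = response to 3 µM Δ7-dafachronic acid high control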
SMARCA2 act – increases SMARCA2 function in MMTV reporter cells. MG213 cells, MMTV-luciferase reporter, dexamethasone, overnight. activation, % at 9.1 µM. actives 1% (n = 370,000). AID 652017; in the data active = activation above about 7.8%;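 also: 0% = vehicle wells and 100% = reference activator wells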
ssDAF-12 act – S. stercoralis DAF-12 activation, primary screen | actives 1% (n = 370,000) | AID 652126 | HEK293 ssDAF-12/GRIP1 lit1-tk-luc reporter, luminescence; % of 3 µM dafachronic acid response | activation, % at 6.8 µM;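 active = activation above the mean over all tested compounds plus 3 SD, cut at about 0.9% in these data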;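 also: 0% = DMSO-only wells and 100% = 3 µM delta7-dafachronic acid wells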
DAX1 inh-2 – blocks DAX1 repression of SF-1 activated StAR promoter; HEK293T StAR-luciferase reporter, SF-1/DAX-1 repression relief; inhibition, % at 6.8 µM; actives 1.1% (n = 370,000); AID 652010;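 active = inhibition above the mean over all tested compounds plus 3 SD, cut at about 3.6% in these data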;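 also: 0% = DAX-1 cells with DMSO and 100% = cells lacking DAX-1 with DMSO; higher inhibition means more luminescence from relief of DAX-1 repression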
hgDAF12 agonist – hgDAF-12 agonism, primary luciferase screen; HEK293 GAL4-hgDAF12 UAS-luciferase reporter, agonist luminescence; normalized to butyrate control; AID 687014; activation, % at 6.8 µM; actives 1.8% (n = 370,000);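 active = activation above a cutoff set at the mean of all screened compounds plus 3 SD, cut at about 10% in these data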;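 also: 0% = DMSO wells and 100% = sodium butyrate wells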
* = called active by the depositor; . = no result given. This is a sample that favours compounds with a hit; in the whole collection about 4.8% have one here.

SMILES	DAX1 inh-1	hcDAF-12 act	SMARCA2 act	ssDAF-12 act	DAX1 inh-2	hgDAF12 agonist
CCNc1sc(C(=O)c2cccs2)c(N)c1-c1nc2ccccc2s1	2	3	-2	0	0	9
CC[C@H]1C=C[C@@H](C(=O)NS(=O)(=O)c2ccc(C)cc2)N(C(C)=O)C1	.	-1	-2	-1	-1	-2
CC1(NC(=O)Nc2cccc(Br)c2)CCS(=O)(=O)C1 (stereo not given)	5.2*	-1	-2	0	0	-1
Cc1ccccc1NC(=O)c1cnn(-c2ccccc2)c1C	4	1	3	1	1	12*
COC(=O)c1ccc2nc(C3CCCCC3)c(CC(C)(C)C)n2c1	.	-1	-5	-1	-1	-1
COc1ccc(C2c3[nH]c4ccccc4c3CCN2C(=O)c2cc3ncccn3n2)c(F)c1 (stereo not given)	-1	3	-1	0	0	6
C/C(=N\NC(=O)c1cccc2ccccc12)c1cccs1	1	-1	2	0	1	1
O=C(COC(=O)c1ccc(O)cc1O)Nc1ccc(Cl)cn1	1	-1	-1	-1	-1	4
COC(=O)c1ccc(NC(=O)CCCN2C(=O)NC(C)(C)C2=O)cc1	0	-1	-1	-1	-1	-1
CC(=O)Nc1ccc(S(=O)(=O)NCc2cccnc2)cc1	0	6.0*	-4	-2	0	0
Cc1cc(C)c(NC(=S)N(C)C)cc1C	3	2	-1	-2	0	-1
COc1ccc(N2CCCC2)c(NC(=O)COc2ccccc2Cl)c1	0	4	-1	1.5*	0	1
Cc1cc(C(=O)NCC(=O)OCC(=O)N2CCCCCC2)ccc1[N+](=O)[O-]	1	-2	1	-1	0	-2
Brc1ccc(-c2nc(-c3ccccc3)no2)o1	4	6.1*	7	1.4*	3	12*
C=C(C)c1nc(Oc2ccccc2)nc(Oc2ccccc2)n1	6.0*	0	4	-1	-1	-3
Cc1ccc(-c2cc(-c3ccccc3)nc(N/N=C/c3cccnc3)n2)cc1	1	1	-3	0	-2	6
Cc1ccccc1Cn1c(=O)n(C)c(=O)c2sccc21	1	-1	-2	-1	0	0
CC(Sc1ccccn1)C(=O)Nc1ccccc1 (stereo not given)	2	3	4	0	2	13*
O=C(NCCc1ccccc1)c1nc2ncccn2n1	0	-2	-3	0	0	-3
CCC(C)N(C(=O)COC(=O)CCc1c[nH]c2ccccc12)C1CCS(=O)(=O)C1 (stereo not given)	1	1	-2	-1	0	0
O=C(CC1CCCCC1)NC1CCCC1	-1	-1	1	-1	0	2
O=S(=O)(c1cccs1)N1CCN(c2ccccn2)CC1	0	-2	3	-2	0	3
CCN(CC)Cc1c(NC(=O)c2ccccc2)sc(C)c1C	4	5	3	0	1	11*
COc1ccc(NC(=O)C2CCCN(c3cnccn3)C2)cc1 (stereo not given)	0	-1	1	-1	0	-2
O=C(COC(=O)c1cc2ccccc2oc1=O)Nc1cccc(S(=O)(=O)N2CCCCCC2)c1	1	1	-2	0	0	5
SMILES	DAX1 inh-1	hcDAF-12 act	SMARCA2 act	ssDAF-12 act	DAX1 inh-2	hgDAF12 agonist
CN(CCCNC(=O)c1cc2c(Cl)nc3ccccc3c2s1)Cc1ccccc1	0	-1	7	-1	1	-2
Nc1ccccc1Nc1cc(-c2ccccc2)nn1-c1ccccc1	2	0	-2	-1	1	0
COC(=O)c1ccc(C(=O)OC)c(NC(=O)CSCC(=O)O)c1	3	0	-1	-1	0	6
CC1(C)CC(=O)c2sc(NC(=O)c3ccco3)nc2C1	0	5	-1	0	2	12*
COC(=O)c1sc(=S)n(-c2cc(F)ccc2F)c1N	4.9*	-1	-2	0	0	1
O=C(CN1C(=O)C2CCCCC2C1=O)Nc1ccccc1N1CCCC1 (stereo not given)	2	1	-2	-1	4.1*	2
CN1CCN(CCCNc2nc3ccccc3c3nc(-c4ccccc4)nn23)CC1	0	-2	4	-1	1	1
CCOn1c(=O)c(-c2cccs2)[n+]([O-])c2ccccc21	5.2*	1	1	-1	-1	0
Cc1nc(Cl)sc1C(=O)Nc1ccc(F)cc1	1	0	1	0	0	-1
COc1ccc(OCc2nnc(SCC(=O)NCC3CCCO3)n2N)cc1 (stereo not given)	2	0	-2	-1	0	1
COC(=O)c1c(-c2ccc(OC)cc2)sc2ccc(OC)cc12	3	4	4	1.6*	1	7
C[C@@H](CN=[N+]=[N-])CN1CC[C@H](O)CCC1=O	1	2	1	-1	-1	2
O=C(N/N=C/c1ccc(O)c(O)c1)N/N=C/c1ccc(O)c(O)c1	1	7.3*	2	0	1	9
O=C(OCC(=O)N1CCCC1)c1c[nH]c2ccccc12	0	-1	7	-1	1	0
CCOC(=O)N1CCN(C(=O)CN2C(=O)c3ccccc3S2(=O)=O)CC1	3	2	1	-1	0	1
CCC1(C(=O)c2ccccc2)C(c2ccc([N+](=O)[O-])cc2)C1(C(=O)OC)C(=O)OC (stereo not given)	1	2	-6	-1	0	-2
CCSc1nnc(NC(=O)c2ccc3nc[nH]c3c2)s1	2	2	6	-1	1	13*
CC(=O)N/C(=C\c1ccccc1)C(=O)OCC(=O)NC1CCCC1	1	6.4*	-1	0	0	2
COc1cc(/C=C/C(=O)O)cc(S(=O)(=O)N2CCc3ccccc32)c1OC	-2	2	5	2.3*	-1	1
Cc1c(-c2nc(-c3ccc(C(C)(C)C)cc3)no2)n(C)oc1=O	-1	5.7*	6	2.1*	3	12*
O=C(NC(=S)NCc1ccccc1)c1cccnc1	-1	4	5	1.0*	0	2
CC(=O)N=c1c(C#N)cc2c(=O)n3ccccc3nc2n1Cc1ccccc1	0	0	8.3*	-1	0	0
CC1(C)CNC(=O)c2sc(N3CCCCC3)nc2C1	5.6*	0	-1	0	0	1
